# PubChem BioAssay (EPA / NIEHS)
# Values joined by “and” are separate entries in the source; they are usually repeats but may differ in a detail not shown here. Equal values may be shown once. Records with an inconclusive call do not appear. Active and inactive are the calls of the source. Rule for the calls, unless noted: active = hit-call score of the fitted dose curve at least 0.9, where 1 is the maximum; inactive = score below 0.9. Peptide text beside a SMILES is read from it.
# How the values were obtained:
# [1] = BSK_BT_Bcell_Proliferation: Viability Assessment in the BioMAP Diversity Plus: BT Assay for B cell Proliferation (AID 2284227); details: primary human B cells with PBMC
# In short: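 Using a human primary B cell–PBMC co-culture, the assay measures total protein by sulforhodamine B absorbance as a gauge of proliferation after 72 h. Analysis followed the positive fitting direction with DMSO as baseline.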
# [2] = read-out: Interleukin 6 (IL6), IL6 (gene 3569); experiment: BSK_BT_xIL6: BioMAP Diversity Plus: BT Assay for Interleukin 6 (IL6) Biomarker Activity (AID 2284228); details: primary human B cells with PBMC
# In short: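 Human B cell plus PBMC co-culture exposed to test chemical for 24 h; secreted IL-6 quantified by Luminex xMAP bead assay. Activity fitted in the positive direction against DMSO as negative control and baseline.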
# [3] = read-out: Interleukin 17A (IL17A), IL17A (gene 3605); experiment: BSK_BT_xIL17A: BioMAP Diversity Plus: BT Assay for Interleukin 17A (IL17A) Biomarker Activity (AID 2284229); details: primary human B cells with PBMC
# In short: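 B cells co-cultured with PBMC were exposed to test chemicals, and secreted IL-17A was quantified 24 h after dosing by Luminex xMAP bead immunoassay. Activity was fitted in the gain direction against DMSO as baseline.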
# [4] = read-out: Tumor necrosis factor (Homo sapiens) (UniProt P01375); experiment: BSK_BT_xTNFa: BioMAP Diversity Plus: BT Assay for Tumor necrosis factor alpha (TNF-alpha) Biomarker Activity (AID 2284230); details: primary human B cells with PBMC
# In short: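 Endpoint derived in the positive direction versus DMSO vehicle. Cells: B cells together with PBMC, exposed 24 h before TNF-alpha in the medium was read on the Luminex xMAP platform.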
# [5] = read-out: Vascular cell adhesion molecule 1 (VCAM1), VCAM1 (gene 7412); experiment: BSK_MyoF_VCAM1: BioMAP Diversity Plus: MyoF Assay for Vascular cell adhesion molecule 1 (VCAM1) Biomarker Activity (AID 2284231); details: primary human lung fibroblasts
# In short: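 Primary human lung fibroblasts were dosed with test chemical for 24 h, then cell-surface VCAM-1 was measured by ELISA. Activity was fitted in the positive direction against DMSO as negative control and baseline.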
# [6] = read-out: Collagen I, COL1A1 (gene 1277); experiment: BSK_MyoF_CollagenI: BioMAP Diversity Plus: MyoF Assay for Collagen I Biomarker Activity (AID 2284238); details: primary human lung fibroblasts
# In short: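 Human lung fibroblasts were exposed to test chemical for 24 h, then Collagen I was quantified by ELISA. Activity was fitted in the increasing direction against DMSO as the negative control and baseline.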
# [7] = read-out: Collagen III, COL3A1 (gene 1281); experiment: BSK_MyoF_CollagenIII: BioMAP Diversity Plus: MyoF Assay for Collagen III Biomarker Activity (AID 2284239); details: primary human lung fibroblasts
# In short: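 Human lung fibroblasts were dosed with chemicals and, 24 hours later, collagen III was measured by ELISA. Activity was fitted in the positive direction against the DMSO negative-control baseline.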
# [8] = read-out: Interleukin 17F (IL17F), IL17F (gene 112744); experiment: BSK_BT_xIL17F: BioMAP Diversity Plus: BT Assay for Interleukin 17F (IL17F) Biomarker Activity (AID 2284243); details: primary human B cells with PBMC
# In short: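 B cell/PBMC co-culture (human primary), 24 h compound exposure; sIL-17F by Luminex xMAP; gain-of-signal fit vs DMSO baseline.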
# [9] = read-out: Interleukin 2 (IL2), IL2 (gene 3558); experiment: BSK_BT_xIL2: BioMAP Diversity Plus: BT Assay for Interleukin 2 (IL2) Biomarker Activity (AID 2284245); details: primary human B cells with PBMC
# In short: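 Secreted IL-2 was read by Luminex xMAP from B cells co-cultured with PBMC (human primary) 24 h post-dosing; activity was analysed as gain of signal relative to DMSO vehicle.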
# [10] = read-out: Basic fibroblast growth factor (bFGF), FGF2 (gene 2247); experiment: BSK_MyoF_bFGF: BioMAP Diversity Plus: MyoF Assay for Basic fibroblast growth factor (bFGF) Biomarker Activity (AID 2284246); details: primary human lung fibroblasts
# In short: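 bFGF was measured by ELISA in primary human lung fibroblasts 24 h after chemical addition. Signal was analysed as positive-direction change relative to DMSO baseline.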
# [11] = read-out: Collagen IV, COL4A1 (gene 1282); experiment: BSK_MyoF_CollagenIV: BioMAP Diversity Plus: MyoF Assay for Collagen IV Biomarker Activity (AID 2284247); details: primary human lung fibroblasts
# In short: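 Collagen IV quantified by ELISA in human lung fibroblast cultures 24 h after chemical treatment, with DMSO as baseline. Parallel SRB staining (0.1% SRB after TCA fixation, 560 nm) flags overt cytotoxicity.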
# [12] = read-out: Monokine induced gamma interferon (MIG), CXCL9 (gene 4283); experiment: BSK_KF3CT_MIG: BioMAP Diversity Plus: KF3CT Assay for Monokine induced gamma interferon (MIG) Biomarker Activity (AID 2284248); details: primary human keratinocytes with fibroblasts
# In short: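 Human keratinocyte plus foreskin fibroblast primary co-culture dosed with test chemical for 24 h; MIG level measured by ELISA and fitted in the positive direction against DMSO as baseline.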
# [13] = CCTE_Mundy_HCI_Cortical_NOG_BPCount: CCTE's Neurite Outgrowth Assay in rat cortical cells for Branch Point Count, Mundy Lab (AID 2284237)
# In short: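 Measured 50.33 h after dosing, this morphology endpoint uses rat primary cortical cultures labelled for betaIII-tubulin. Branch points are quantified by high-content imaging, with DMSO as negative control and baseline.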
# [14] = CCTE_Mundy_HCI_hNP1_Casp3_7: CCTE's Caspase-Glo 3/7 Assay in human neuroprogenitor cells for Apoptosis, Mundy Lab (AID 2284240)
# In short: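 Apoptosis is scored by activated caspase-3/7 luminescence in WA09-derived neural progenitor cells, measured 26.5 h after chemical dosing. Values represent gain of signal relative to DMSO vehicle.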
# [15] = CCTE_Mundy_HCI_hNP1_CellTiter: CCTE's Cell Titer-Glo 2 Assay in human neuroprogenitor cells for Viability, Mundy Lab (AID 2284241; active = hit-call score of the fitted dose curve at least 0.9, where 1 is the maximum)
# In short: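 Human neural progenitor cells (hNP1, WA09-derived) were plated on poly-L-ornithine/laminin and grown 40 to 44 hours at 37 °C, 5% CO2 before chemical addition. Twenty-four hours later, ATP was measured by CellTiter-Glo luminescence; loss of signal versus DMSO indicates reduced viability.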
# [16] = UKN2_HCS_IMR90_cell_viability: Viability Assessment in the University of Konstanz (UKN) Leist Lab Neural Crest Cell Migration Assay in human induced IMR90 Pluripotent Stem Cells (UKN2) (AID 2284233);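 note: cells exposed to compound for 24 h after a 24 h migration phase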
# In short: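 After calcein-AM/Hoechst staining, viability is quantified by high-content fluorescence imaging, relative to DMSO, in iPSC (IMR90)-derived neural crest cells. Exposure lasts 24 h, starting after a 24 h migration period on PLO/laminin/fibronectin coating.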
# [17] = CCTE_Mundy_HCI_Cortical_NOG_NeuronCount: CCTE's Neurite Outgrowth Assay in rat cortical cells for Neuron Count, Mundy Lab (AID 2284236; active = hit-call score of the fitted dose curve at least 0.9, where 1 is the maximum;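 note: neurons counted by imaging betaIII-tubulin and Hoechst stained cortical cells; cells exposed to compound for about 48 hours before fixation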)
# In short: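 Read-out: neuron number by high-content imaging of betaIII-tubulin (Alexa Fluor-488) and Hoechst-labelled rat primary cortical cells.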
# [18] = CCTE_Mundy_HCI_Cortical_Synap_Neur_Matur_NeuronCount: CCTE's Synaptogenesis and Neurite Maturation Assay in rat cortical cells for Neuron Count, Mundy Lab (AID 2284242; active = hit-call score of the fitted dose curve at least 0.9, where 1 is the maximum)
# In short: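 Neuron counts come from automated high-content imaging of Hoechst nuclei and MAP2/synaptophysin immunostaining at DIV 12, with loss of signal judged against DMSO. Cultures of rat cortical cells had glial growth arrested by AraC at DIV 5; chemical exposure began DIV 7.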
# [19] = TAMU_HCS_1.5hr_SingleDonor1434_Cytotoxicity: Cytotoxicity Assessment using High-content Screening (HCS) Fluorescent Imaging for the Texas A&M University (TAMU) 1.5-hr Human Induced Pluripotent Stem Cell (iPSC)-derived Cardiotoxicity Assay (AID 2284234; active = hit-call score of the fitted dose curve at least 0.9, where 1 is the maximum)
# In short: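 Nuclear counts from Hoechst 33342 imaging define cytotoxicity here, with EC10 (10% cell-count loss relative to DMSO) as point of departure. iPSC cardiomyocytes received 0.2-100 uM test chemical in 0.5% DMSO for 1.5 h at 37 C.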
# Sequence of Tumor necrosis factor (Homo sapiens) (P01375 whole entry, looked up): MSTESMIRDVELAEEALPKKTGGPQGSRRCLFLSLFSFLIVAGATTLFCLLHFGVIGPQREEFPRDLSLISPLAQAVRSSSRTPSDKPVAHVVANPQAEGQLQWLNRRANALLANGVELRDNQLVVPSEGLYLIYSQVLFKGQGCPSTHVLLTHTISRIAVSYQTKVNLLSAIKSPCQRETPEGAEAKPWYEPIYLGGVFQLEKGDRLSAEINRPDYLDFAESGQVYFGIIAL
smiles,measurement,setting,value
CC=C(C)C=CC=C(C)C,AC50,[1],26.9 µM (active)
same,AC50,[2],14.1 µM (active)
same,outcome,[3],inactive
same,AC50,[4],27.7 µM (active)
same,outcome,[5],inactive
same,outcome,[6],inactive
same,outcome,[7],inactive
same,AC50,[8],24.9 µM (active)
same,AC50,[9],28.5 µM (active)
same,outcome,[10],inactive
same,AC50,[11],0.016 µM (active)
CCCCCCCCC(CO)CCCCCC (stereo unspecified),outcome,[1],inactive
same,AC50,[2],30.2 µM (active)
same,outcome,[3],inactive
same,outcome,[4],inactive
same,outcome,[5],inactive
same,outcome,[6],inactive
same,outcome,[7],inactive
same,outcome,[8],inactive
same,outcome,[9],inactive
same,outcome,[10],inactive
same,outcome,[11],inactive
Nc1nc(N)nc(-c2ccccc2)n1,outcome,[12],inactive
Cc1noc(NS(=O)(=O)c2ccc(N)cc2)c1C,outcome,[13],inactive
same,outcome,[14],inactive
same,outcome,[15],inactive
CC(CCC(=O)O)(c1ccc(O)cc1)c1ccc(O)cc1,outcome,[12],inactive
C=CC(=O)NCOCCCC,outcome,[1],inactive
same,outcome,[2],inactive
same,outcome,[3],inactive
same,outcome,[4],inactive
same,outcome,[5],inactive
same,outcome,[6],inactive
same,outcome,[7],inactive
same,outcome,[8],inactive
same,outcome,[9],inactive
same,outcome,[10],inactive
same,outcome,[11],inactive
O=C(Oc1ccccc1)c1ccccc1C(=O)Oc1ccccc1,AC50,[1],26.2 µM (active)
same,outcome,[2],inactive
same,outcome,[3],inactive
same,outcome,[4],inactive
same,AC50,[5],20 µM (active)
same,outcome,[6],inactive
same,outcome,[7],inactive
same,outcome,[8],inactive
same,outcome,[9],inactive
same,outcome,[10],inactive
same,outcome,[11],inactive
CC1=CC=C(C(C)C)CC1,outcome,[1],inactive
same,outcome,[2],inactive
same,outcome,[3],inactive
same,outcome,[4],inactive
same,outcome,[5],inactive
same,outcome,[6],inactive
same,outcome,[7],inactive
same,outcome,[8],inactive
same,outcome,[9],inactive
same,outcome,[10],inactive
same,outcome,[11],inactive
CCCCCCCCCCCC(=O)N(C)CC(=O)O,outcome,[12],inactive
CCCCNS(=O)(=O)c1ccccc1,outcome,[16],inactive
same,outcome,[17],inactive
same,outcome,[13],inactive
same,outcome,[14],inactive
same,outcome,[15],inactive
same,outcome,[18],inactive
CC(Cl)COP(=O)(OCC(C)Cl)OCC(C)Cl (stereo unspecified),outcome,[1],inactive
same,outcome,[2],inactive
same,outcome,[3],inactive
same,outcome,[4],inactive
same,outcome,[5],inactive
same,outcome,[6],inactive
same,outcome,[7],inactive
same,outcome,[8],inactive
same,outcome,[9],inactive
same,outcome,[10],inactive
same,outcome,[11],inactive
Nc1cccc(N)n1,outcome,[1],inactive
same,outcome,[2],inactive
same,outcome,[3],inactive
same,outcome,[4],inactive
same,outcome,[5],inactive
same,outcome,[6],inactive
same,outcome,[7],inactive
same,outcome,[8],inactive
same,outcome,[9],inactive
same,outcome,[10],inactive
same,outcome,[11],inactive
CCc1cccc(C)c1N(C(=O)CS(=O)(=O)O)C(C)COC (stereo unspecified),outcome,[1],inactive
same,outcome,[2],inactive
same,outcome,[3],inactive
same,outcome,[4],inactive
same,outcome,[5],inactive
same,outcome,[6],inactive
same,outcome,[7],inactive
same,outcome,[8],inactive
same,outcome,[9],inactive
same,outcome,[10],inactive
same,outcome,[11],inactive
COC(=O)[C@H](Cc1ccccc1)NC(=O)[C@@H](N)CC(=O)O (H-Asp-Phe-OMe),outcome,[19],inactive
same,outcome,[17],inactive
same,outcome,[13],inactive
same,outcome,[14],inactive
same,outcome,[15],inactive
Cc1c(C(=O)c2c[nH]n(C)c2=O)ccc(S(C)(=O)=O)c1C1=NOCC1,outcome,[13],inactive
same,outcome,[14],inactive
same,outcome,[15],inactive
c1ccc2sc(SSN3CCOCC3)nc2c1,AC50,[2],13.3 µM (active)
same,AC50,[3],20 µM (active)
same,AC50,[4],24.3 µM (active)
same,AC50,[5],30.4 µM (active)
same,AC50,[6],15.5 µM (active)
same,AC50,[7],28.4 µM (active)
same,AC50,[8],19.9 µM (active)
same,AC50,[9],28.1 µM (active)
same,AC50,[10],28.8 µM (active)
same,AC50,[11],14.9 µM (active)
c1ccc(Nc2cccc3ccccc23)cc1,AC50,[12],38.9 µM (active) and 33.8 µM (active)
CC(C)[N+](C)(CCOC(=O)C1c2ccccc2Oc2ccccc21)C(C)C,outcome,[1],inactive
same,outcome,[2],inactive
same,outcome,[3],inactive
same,outcome,[4],inactive
same,outcome,[5],inactive
same,outcome,[6],inactive
same,outcome,[7],inactive
same,outcome,[8],inactive
same,outcome,[9],inactive
same,outcome,[10],inactive
same,outcome,[11],inactive
CC(C)CCCCCOC(=O)CS,outcome,[1],inactive
same,outcome,[2],inactive
same,outcome,[3],inactive
same,outcome,[4],inactive
same,outcome,[5],inactive
same,outcome,[6],inactive
same,outcome,[7],inactive
same,outcome,[8],inactive
same,outcome,[9],inactive
same,outcome,[10],inactive
same,outcome,[11],inactive
CCCCC1C(=O)N(c2ccccc2)N(c2ccccc2)C1=O,outcome,[1],inactive
same,outcome,[2],inactive
same,outcome,[3],inactive
same,outcome,[4],inactive
same,outcome,[5],inactive
same,outcome,[6],inactive
same,outcome,[7],inactive
same,outcome,[8],inactive
same,outcome,[10],inactive
same,outcome,[11],inactive
